{"source": "PubChem BioAssay AID1626", "about": "(SRMLSC, 2009)", "note": "The whole screen tested about 220,000 compounds, of which about 2,000 (0.91%) were called active. About 2% were inconclusive and are not listed. Rule as the data show it: inconclusive = inhibition above about 80% without an active follow-up result; inactive = below that; test concentration not stated here. Not all results are given here. Results with a measured potency or affinity are listed apart.", "data": [{"experiment": "M. tuberculosis H37Rv growth inhibitors, H37Rv strain (AID 1626);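 also: bacteria incubated seven days before Alamar blue readout; 0% = bacteria only wells and 100% = bacteria with antibiotic wells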", "conditions": "hits give high values, concentration not given here", "values": [{"molecule": "CCOC(=O)c1cc2occc2n1CCCN1C(=O)c2ccccc2C1=O", "inhibition": "-1.25% (inactive)"}, {"molecule": "CCc1cc2ccc(OC)cc2nc1SCC(=O)NNC(C)=O", "inhibition": "2.9% (inactive)"}, {"molecule": "CC(=O)N(NC(N)=O)C(C)CC(=O)C1C(C)C=CCC1(C)C", "note": "(configuration not stated)", "inhibition": "-4.41% (inactive)"}, {"molecule": "CC(c1nnnn1C(C)(C)C)N(Cc1cccnc1)Cc1ccccc1Cl", "note": "(configuration not stated)", "inhibition": "11.3% (inactive)"}, {"molecule": "O=C(Cc1cc(=O)[nH][nH]1)N/N=C/c1ccccc1Cl", "inhibition": "0.78% (inactive)"}, {"molecule": "O=[N+]([O-])c1ccc(/C=N/N/C(=N/c2ccccn2)c2ccccn2)cc1", "inhibition": "6.35% (inactive)"}, {"molecule": "O=C(COc1ccccc1[N+](=O)[O-])N/N=C/c1ccc(O)c([N+](=O)[O-])c1", "inhibition": "-1.06% (inactive)"}, {"molecule": "C=CCNC(=S)NNC(=O)c1ccc(=O)n(Cc2ccc(Cl)cc2Cl)c1", "inhibition": "2.51% (inactive)"}, {"molecule": "COC(=O)/C(=C1/Oc2ccc(C)cc2S1)C(F)(F)F", "inhibition": "1.01% (inactive)"}, {"molecule": "COC(=O)/C(=C1/Oc2ccc(C(C)(C)C)cc2S1)C(F)(F)F", "inhibition": "-3.79% (inactive)"}, {"molecule": "CCCCCn1c(=O)[nH]c2cc(C(=O)NCCN(CC)CC)ccc2c1=O", "inhibition": "2.41% (inactive)"}, {"molecule": "Cc1cc2cc(C)c(SCC(=O)NCc3ccco3)nc2cc1C", "inhibition": "2.4% (inactive)"}, {"molecule": "COC(=O)CCCC[C@H]1SC[C@H]2NC(=O)N[C@]21O", "inhibition": "-9.41% (inactive)"}, {"molecule": "COc1ccc(Cl)cc1C(=O)Nc1ccc(NC(=O)C(C)C)cc1", "inhibition": "6.21% (inactive)"}, {"molecule": "Cc1ccc(S(=O)(=O)n2c([N+](=O)[O-])cnc2C)c(C)c1C", "inhibition": "2.51% (inactive)"}, {"molecule": "Cc1nn(-c2ccccc2)c2sc(C(=O)O)cc12", "inhibition": "-2.71% (inactive)"}, {"molecule": "CC(=O)c1sc(NC(=O)c2cc3c(C)nn(-c4ccccc4)c3s2)nc1C", "inhibition": "-3.28% (inactive)"}, {"molecule": "C/C=C/c1ccc(OCC(=O)OCC)c(OC)c1", "inhibition": "78.2% (inactive)"}, {"molecule": "Cc1ccc(Nc2nc(COC(=O)COc3ccc(C=O)cc3)cs2)cc1", "inhibition": "-1.49% (inactive)"}, {"molecule": "Cc1occc1-c1n[nH]c(=S)n1C", "inhibition": "-11.2% (inactive)"}, {"molecule": "NC(=O)C1CCN(C(=O)C2c3ccccc3C(=O)N3CCc4ccccc4C23)CC1", "note": "(configuration not stated)", "inhibition": "1.51% (inactive)"}, {"molecule": "COc1cccc(-c2nn(C)c3sc(C(=O)N4CCN(c5ccccn5)CC4)cc23)c1", "inhibition": "60% (inactive)"}, {"molecule": "O=C(c1cnc(N2CCN(c3ncccn3)CC2)c2ccccc12)N1CCN(c2ccccn2)CC1", "inhibition": "1.07% (inactive)"}, {"molecule": "CC(C)NC(=O)c1cnc(N2CCN(c3ccccn3)CC2)c2ccccc12", "inhibition": "6.14% (inactive)"}, {"molecule": "O=C(Nc1ccc(C(F)(F)F)cc1)c1cnc(N2CCN(c3ccccn3)CC2)c2ccccc12", "inhibition": "65.3% (inactive)"}, {"molecule": "Cn1nc(-c2ccc(Cl)cc2)c2cc(C(=O)N3CCN(c4ccccc4)CC3)sc21", "inhibition": "7.8% (inactive)"}, {"molecule": "COc1ccccc1N1CCN(c2ncc(C(=O)N3CCN(c4cccc(Cl)c4)CC3)c3ccccc23)CC1", "inhibition": "95% (inactive)"}]}]}
